We go through 6 molecules from PubChem BioAssay (EPA / NIEHS).

In assay [1] the target is human Peroxisome Proliferator-activated Receptor alpha (PPARa), PPARA (gene 5465) (UniProt Q07869). As to the kind of experiment: ATG_PPARa_TRANS: Attagene TRANS-FACTORIAL HepG2 Assay for human Peroxisome Proliferator-activated Receptor alpha (PPARa) (AID 2283001).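 As to AC50: potency for gain of reporter signal over DMSO so agonist or activator.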 The method in brief:
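Cells (HepG2) are transfected with multiple reporter transcription units, exposed to chemical for 24 h, then total RNA is reverse-transcribed and amplified. Labelled products are quantified by capillary electrophoresis; induction is referenced to DMSO.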

Assay [2] deals with human Peroxisome Proliferator-activated Receptor delta (PPARd), PPARD (gene 5467) (UniProt Q03181). As to the kind of experiment: ATG_PPARd_TRANS: Attagene TRANS-FACTORIAL HepG2 Assay for human Peroxisome Proliferator-activated Receptor delta (PPARd) (AID 2283002). An outline of the steps: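 Measured quantity: GAL4-UAS reporter transcript induction in HepG2 after 24 h chemical dosing, with NR-Gal4 chimeras supplied by transient transfection. Detection by RT-PCR and capillary electrophoresis; upward fit against DMSO.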
human Peroxisome Proliferator-activated Receptor delta (PPARd), PPARD (gene 5467), sequence (Q03181 whole entry, looked up, the tested form may be a part): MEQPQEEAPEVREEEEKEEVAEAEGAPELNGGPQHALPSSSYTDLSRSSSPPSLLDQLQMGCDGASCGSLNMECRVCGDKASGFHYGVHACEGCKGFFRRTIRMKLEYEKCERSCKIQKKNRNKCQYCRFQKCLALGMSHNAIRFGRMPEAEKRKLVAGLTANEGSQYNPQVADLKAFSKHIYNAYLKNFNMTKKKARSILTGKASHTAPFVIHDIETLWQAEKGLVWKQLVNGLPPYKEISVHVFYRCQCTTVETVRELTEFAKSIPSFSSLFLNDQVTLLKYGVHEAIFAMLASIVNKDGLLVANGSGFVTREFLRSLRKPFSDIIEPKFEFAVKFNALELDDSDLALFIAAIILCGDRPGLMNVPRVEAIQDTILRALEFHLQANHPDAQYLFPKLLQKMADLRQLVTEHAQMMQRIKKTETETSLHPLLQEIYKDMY

Read-out in assay [3]: Intercellular Adhesion Molecule 1 (ICAM1), ICAM1 (gene 3383)
The assay can be described thus: BSK_3C_ICAM1: BioMAP Diversity Plus: 3C Assay for Intercellular Adhesion Molecule 1 (ICAM1) Biomarker Activity (AID 2283003; active = hit-call score of the fitted dose curve at least 0.9, where 1 is the maximum; inactive = score below 0.9). The note with it: primary human endothelial cells (HUVEC); actives raise or lower the signal. An outline of the steps: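 ELISA readout of ICAM1 in human umbilical vein endothelial cells in the 3C system, taken 24 h post-dose. Gain or loss of signal versus DMSO was fitted in both directions, with SRB total-protein staining run in parallel.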

A short description of assay [4]: BSK_3C_Proliferation: Cell Proliferation Assessment in the BioMAP Diversity Plus: 3C Assay (AID 2283006; active = hit-call score of the fitted dose curve at least 0.9, where 1 is the maximum; inactive = score below 0.9;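 as to AC50: potency may reflect either rise or fall in cell number versus DMSO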). The note with it: primary human endothelial cells (HUVEC). An outline of the steps: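 Proliferation as total protein: sulforhodamine B (0.1%) stain of TCA-fixed subconfluent human umbilical vein endothelial cells, absorbance 560 nm, 48 h after dosing. Activity fitted in both directions against DMSO baseline.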

The target of assay [5] is Peroxisome proliferator-activated receptor gamma (Homo sapiens) (UniProt P37231). As to the kind of experiment: ATG_PPARg_TRANS: Attagene TRANS-FACTORIAL HepG2 Assay for human Peroxisome Proliferator-activated Receptor-gamma (PPARg) (AID 2283007). An outline of the steps: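 After 24 h of chemical exposure, transfected HepG2 cells carrying PPARγ-Gal4 chimera reporter constructs are lysed for RNA. Reporter transcripts are measured by RT-PCR and capillary electrophoresis with fluorescent labelling, and gain of signal is fitted versus DMSO.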
Peroxisome proliferator-activated receptor gamma (Homo sapiens), sequence (P37231 whole entry, looked up, the tested form may be a part): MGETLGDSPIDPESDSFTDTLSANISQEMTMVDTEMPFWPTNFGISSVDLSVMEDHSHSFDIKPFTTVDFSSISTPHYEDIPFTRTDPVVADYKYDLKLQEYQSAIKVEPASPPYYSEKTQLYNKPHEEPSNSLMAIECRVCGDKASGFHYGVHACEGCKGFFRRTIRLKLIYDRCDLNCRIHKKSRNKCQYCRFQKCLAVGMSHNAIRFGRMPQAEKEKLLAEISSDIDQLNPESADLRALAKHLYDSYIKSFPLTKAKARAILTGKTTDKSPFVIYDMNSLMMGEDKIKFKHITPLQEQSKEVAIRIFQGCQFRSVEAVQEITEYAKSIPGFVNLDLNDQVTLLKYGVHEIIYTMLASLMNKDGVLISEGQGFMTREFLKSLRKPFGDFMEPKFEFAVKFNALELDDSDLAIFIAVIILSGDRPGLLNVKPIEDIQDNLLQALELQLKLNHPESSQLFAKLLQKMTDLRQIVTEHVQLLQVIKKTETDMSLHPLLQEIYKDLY

In assay [6] the target is Nuclear receptor subfamily 1 group I member 2 (Homo sapiens) (UniProt O75469). The assay can be described thus: ATG_PXR_TRANS: Attagene TRANS-FACTORIAL HepG2 Assay for human Pregnane X Receptor (PXR) (AID 2283008). The method in brief:
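HepG2 transfected (FuGene 6) with GAL4-UAS reporter units + PXR-Gal4 chimera; dosed 24 h. Total RNA → oligo(dT) RT → PCR → 6-FAM primer extension → HpaI cut → CE. Gain-of-signal vs DMSO.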

Assay [7] has as its target human RAR-related Orphan Receptor gamma (RORg), RORC (gene 6097) (UniProt P51449). As to the kind of experiment: ATG_RORg_TRANS: Attagene TRANS-FACTORIAL HepG2 Assay for human RAR-related Orphan Receptor gamma (RORg) (AID 2283011).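 As to AC50: potency for induction of reporter transcripts above DMSO so activators.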 An outline of the steps: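 HepG2 cells transiently transfected with GAL4-UAS reporter units and chimeric RORg-Gal4 construct; after 24 h chemical exposure, reporter mRNA measured by RT-PCR with fluorescent capillary electrophoresis, gain of signal fitted against DMSO.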

Assay [8] addresses human Retinoid X Receptor beta (RXRb), RXRB (gene 6257) (UniProt P28702). As to the kind of experiment: ATG_RXRb_TRANS: Attagene TRANS-FACTORIAL HepG2 Assay for human Retinoid X Receptor beta (RXRb) (AID 2283013). The method in brief: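 Readout is reporter transcript induction after 24 h dosing. It is measured by RT-PCR of total RNA followed by fluorescent capillary electrophoresis. HepG2 liver cells carry transfected multiple reporter units driven by an exogenous RXRb-Gal4 fusion; activity is relative to DMSO.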

Assay [9] concerns the target human Thyroid Receptor alpha (THRa1), THRA (gene 7067) (UniProt P10827). The assay can be described thus: ATG_THRa1_TRANS: Attagene TRANS-FACTORIAL HepG2 Assay for human Thyroid Receptor alpha (THRa1) (AID 2283014). The method in brief:
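HepG2 cells transiently transfected with chimeric NR-Gal4 and GAL4-UAS reporter units, dosed 24 h. Reporter mRNA quantified by RT-PCR, fluorescent labeling, HpaI digestion and capillary electrophoresis; gain-of-signal fit versus DMSO.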

Read-out in assay [10]: E-selectin (Homo sapiens) (UniProt P16581)
As to the kind of experiment: BSK_3C_Eselectin: BioMAP Diversity Plus: 3C Assay for Eselectin Biomarker Activity (AID 2283015; active = hit-call score of the fitted dose curve at least 0.9, where 1 is the maximum; inactive = score below 0.9;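 as to outcome: cell surface E-selectin protein quantified by ELISA 24 h after dosing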). The note with it: primary human endothelial cells (HUVEC); actives raise or lower the signal. The method in brief:
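Primary human umbilical vein endothelial cells (3C system), read 24 h after compound addition; E-selectin measured by ELISA. Bidirectional curve fitting against DMSO baseline; cytotoxicity by parallel SRB total-protein staining.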

Read-out in assay [11]: Interleukin-1 alpha (IL1a), IL1A (gene 3552)
The assay can be described thus: BSK_BE3C_IL1a: BioMAP Diversity Plus: BE3C Assay for Interleukin-1 alpha (IL1a) Biomarker Activity (AID 2283016; active = hit-call score of the fitted dose curve at least 0.9, where 1 is the maximum; inactive = score below 0.9). The note with it: primary human bronchial epithelial cells; actives raise or lower the signal. An outline of the steps:
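IL-1a measured by ELISA after 24 h treatment of human primary bronchial epithelial cells, with gain or loss of signal fitted versus DMSO. Parallel cultures stained with SRB gauge overt cytotoxicity.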

Read-out in assay [12]: Monocyte Chemoattractant Protein-1 (MCP1), CCL2 (gene 6347)
The assay can be described thus: BSK_3C_MCP1: BioMAP Diversity Plus: 3C Assay for Monocyte Chemoattractant Protein-1 (MCP1) Biomarker Activity (AID 2283017; active = hit-call score of the fitted dose curve at least 0.9, where 1 is the maximum; inactive = score below 0.9). The note with it: primary human endothelial cells (HUVEC); actives raise or lower the signal. The method in brief:
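Human umbilical vein endothelial cells (3C system) exposed to chemicals for 24 h; MCP-1 quantified by ELISA against the DMSO baseline with bidirectional fitting, and parallel SRB staining used to assess cytotoxicity.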

Read-out in assay [13]: Monocyte Chemoattractant Protein-1 (MCP1), CCL2 (gene 6347)
The assay can be described thus: BSK_4H_MCP1: BioMAP Diversity Plus: 4H Assay for Monocyte Chemoattractant Protein-1 (MCP1) Biomarker Activity (AID 2283018; active = hit-call score of the fitted dose curve at least 0.9, where 1 is the maximum; inactive = score below 0.9). The note with it: primary human endothelial cells (HUVEC); actives raise or lower the signal. The method in brief: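 ELISA of MCP-1 (CCL2) 24 h after chemical dosing of HUVEC in the BioMAP 4H system. Gain or loss versus DMSO fitted; parallel SRB staining (560 nm) tracked overt cytotoxicity.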

Read-out in assay [14]: Human Leukocyte Antigen - DR isotype (HLADR), HLA-DRA (gene 3122)
As to the kind of experiment: BSK_3C_HLADR: BioMAP Diversity Plus: 3C Assay for Human Leukocyte Antigen - DR isotype (HLADR) Biomarker Activity (AID 2283019; active = hit-call score of the fitted dose curve at least 0.9, where 1 is the maximum; inactive = score below 0.9). The note with it: primary human endothelial cells (HUVEC); actives raise or lower the signal. The method in brief: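 HUVEC monoculture, HLA-DR measured by ELISA 24 h after chemical dosing. Fitted bidirectionally against DMSO baseline; parallel SRB staining assessed cytotoxicity, with 3C proliferation read by SRB at 48 h.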

Read-out in assay [15]: Interleukin-8 (IL8), CXCL8 (gene 3576)
The assay can be described thus: BSK_3C_IL8: BioMAP Diversity Plus: 3C Assay for Interleukin-8 (IL8) Biomarker Activity (AID 2283020; active = hit-call score of the fitted dose curve at least 0.9, where 1 is the maximum; inactive = score below 0.9). The note with it: primary human endothelial cells (HUVEC); actives raise or lower the signal. An outline of the steps:
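IL-8 was measured by ELISA in HUVEC cultures 24 h after chemical dosing, with gain or loss of signal fitted relative to DMSO. Parallel SRB total-protein staining tracked overt cytotoxicity.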

Read-out in assay [16]: Monokine induced gamma interferon (MIG), CXCL9 (gene 4283)
The assay can be described thus: BSK_3C_MIG: BioMAP Diversity Plus: 3C Assay for Monokine induced gamma interferon (MIG) Biomarker Activity (AID 2283021; active = hit-call score of the fitted dose curve at least 0.9, where 1 is the maximum; inactive = score below 0.9). The note with it: primary human endothelial cells (HUVEC); actives raise or lower the signal. The method in brief:
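ELISA measurement of MIG in human umbilical vein endothelial cells 24 h after treatment. Cytotoxicity tracked by SRB staining in parallel cultures; gain or loss of signal fitted relative to DMSO.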

For assay [17], the target named is human RAR-related Orphan Receptor beta (RORb), RORB (gene 6096) (UniProt Q92753). As to the kind of experiment: ATG_RORb_TRANS: Attagene TRANS-FACTORIAL HepG2 Assay for human RAR-related Orphan Receptor beta (RORb) (AID 2283010). An outline of the steps: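 Read-out is reporter mRNA induction, quantified by RT-PCR with fluorescent capillary electrophoresis, 24 h post-dose in transiently transfected HepG2 expressing exogenous NR-Gal4 chimera. Activity fitted upward versus DMSO.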
human RAR-related Orphan Receptor beta (RORb), RORB (gene 6096), sequence (Q92753 whole entry, looked up, the tested form may be a part): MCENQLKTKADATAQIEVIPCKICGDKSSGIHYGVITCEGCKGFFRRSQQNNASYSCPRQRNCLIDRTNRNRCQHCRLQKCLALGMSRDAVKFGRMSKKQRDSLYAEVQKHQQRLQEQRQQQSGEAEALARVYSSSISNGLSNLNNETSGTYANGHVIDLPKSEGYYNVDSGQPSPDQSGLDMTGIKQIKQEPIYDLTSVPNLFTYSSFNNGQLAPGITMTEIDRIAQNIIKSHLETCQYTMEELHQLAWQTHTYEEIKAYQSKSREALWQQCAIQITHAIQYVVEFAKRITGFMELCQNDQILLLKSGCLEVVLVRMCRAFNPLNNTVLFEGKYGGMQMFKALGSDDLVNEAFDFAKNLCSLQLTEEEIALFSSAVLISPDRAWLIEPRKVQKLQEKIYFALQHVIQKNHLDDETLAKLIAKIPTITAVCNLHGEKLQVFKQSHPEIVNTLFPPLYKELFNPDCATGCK

For assay [18], the target named is Retinoic acid receptor alpha (Homo sapiens) (UniProt P10276). The assay can be described thus: ATG_RARa_TRANS: Attagene TRANS-FACTORIAL HepG2 Assay for human Retinoic Acid Receptor alpha (RARa) (AID 2283005). The method in brief: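 HepG2 cells transiently transfected with multiple reporter units expressing chimeric RARα-GAL4 fusion, with GAL4-UAS-driven reporters. After 24 h compound exposure, reporter mRNA induction quantified by RT-PCR and capillary electrophoresis with fluorescent labeling; gain-of-signal fitted relative to DMSO control.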

In assay [19] the target is Retinoic acid receptor RXR-alpha (Homo sapiens) (UniProt P19793). The assay can be described thus: ATG_RXRa_TRANS: Attagene TRANS-FACTORIAL HepG2 Assay for human Retinoid X Receptor alpha (RXRa) (AID 2283012). The method in brief: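 TRANS format reporting activity of exogenous RXRa-Gal4 chimera in transiently transfected HepG2, 24 h exposure. Reporter transcripts quantified by RT-PCR with capillary electrophoresis, with gain of signal scored relative to DMSO.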
Retinoic acid receptor RXR-alpha (Homo sapiens), sequence (P19793 whole entry, looked up, the tested form may be a part): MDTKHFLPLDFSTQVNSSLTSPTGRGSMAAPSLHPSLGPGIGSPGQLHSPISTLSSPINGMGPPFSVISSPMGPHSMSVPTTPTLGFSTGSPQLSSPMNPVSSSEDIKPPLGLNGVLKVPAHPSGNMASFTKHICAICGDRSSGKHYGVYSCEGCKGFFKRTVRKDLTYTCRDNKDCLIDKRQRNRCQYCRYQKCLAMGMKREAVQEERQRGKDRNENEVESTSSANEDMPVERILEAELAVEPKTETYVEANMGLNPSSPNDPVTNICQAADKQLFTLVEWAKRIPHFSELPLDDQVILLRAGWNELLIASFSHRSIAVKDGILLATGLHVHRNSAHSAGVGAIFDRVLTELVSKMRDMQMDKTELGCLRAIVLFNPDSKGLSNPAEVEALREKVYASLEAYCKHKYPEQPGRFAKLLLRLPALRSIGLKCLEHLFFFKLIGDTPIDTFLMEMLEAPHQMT

Assay [20] concerns the target human Retinoic Acid Receptor beta (RARb), RARB (gene 5915) (UniProt P10826). The assay can be described thus: ATG_RARb_TRANS: Attagene TRANS-FACTORIAL HepG2 Assay for human Retinoic Acid Receptor beta (AID 2283004). The method in brief: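 HepG2 cells were transiently transfected with GAL4-UAS reporter units that report activity of exogenous chimeric NR-Gal4 proteins, then exposed to compound for 24 h. Reporter mRNA was quantified by RT-PCR with capillary electrophoresis fluorescence, as gain of signal over DMSO.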

The structures appear in SMILES notation. Values joined by “and” are separate entries in the source; they are usually repeats but may differ in a detail not shown here. Equal values may be shown once. Inconclusive results are not listed. More than one record can exist for a structure, and the calls need not agree. Active and inactive are the calls of the source. The calls were made as follows, unless noted: active = hit-call score of the fitted dose curve at least 0.9, where 1 is the maximum; inconclusive = response in the unintended direction; inactive = score below 0.9.

Nuclear receptor subfamily 1 group I member 2 (Homo sapiens), sequence (O75469 whole entry, looked up, the tested form may be a part): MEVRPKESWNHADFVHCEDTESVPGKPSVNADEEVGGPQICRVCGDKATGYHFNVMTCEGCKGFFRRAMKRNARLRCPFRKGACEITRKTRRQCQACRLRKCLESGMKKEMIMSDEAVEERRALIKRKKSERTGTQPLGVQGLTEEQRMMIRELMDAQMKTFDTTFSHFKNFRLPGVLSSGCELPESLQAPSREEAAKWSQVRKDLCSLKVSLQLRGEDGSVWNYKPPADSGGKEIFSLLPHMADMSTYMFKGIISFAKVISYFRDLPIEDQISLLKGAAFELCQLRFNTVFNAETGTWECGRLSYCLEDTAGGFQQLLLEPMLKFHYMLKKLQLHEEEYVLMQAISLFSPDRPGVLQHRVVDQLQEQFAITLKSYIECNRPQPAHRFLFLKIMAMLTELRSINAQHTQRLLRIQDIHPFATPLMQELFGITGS
human Thyroid Receptor alpha (THRa1), THRA (gene 7067), sequence (P10827 whole entry, looked up, the tested form may be a part): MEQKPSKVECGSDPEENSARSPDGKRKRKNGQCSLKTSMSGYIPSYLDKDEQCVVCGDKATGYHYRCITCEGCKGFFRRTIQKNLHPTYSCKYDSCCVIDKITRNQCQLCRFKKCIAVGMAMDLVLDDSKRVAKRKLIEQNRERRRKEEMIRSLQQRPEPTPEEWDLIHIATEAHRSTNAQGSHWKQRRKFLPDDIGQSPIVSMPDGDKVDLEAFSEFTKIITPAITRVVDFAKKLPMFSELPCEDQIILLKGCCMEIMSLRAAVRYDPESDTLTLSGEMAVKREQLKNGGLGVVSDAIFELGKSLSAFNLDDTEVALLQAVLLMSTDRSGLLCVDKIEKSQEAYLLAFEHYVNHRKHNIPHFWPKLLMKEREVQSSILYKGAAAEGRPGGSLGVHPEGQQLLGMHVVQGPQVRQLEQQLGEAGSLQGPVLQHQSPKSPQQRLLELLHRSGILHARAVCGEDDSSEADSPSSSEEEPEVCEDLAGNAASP
human Retinoid X Receptor beta (RXRb), RXRB (gene 6257), sequence (P28702 whole entry, looked up, the tested form may be a part): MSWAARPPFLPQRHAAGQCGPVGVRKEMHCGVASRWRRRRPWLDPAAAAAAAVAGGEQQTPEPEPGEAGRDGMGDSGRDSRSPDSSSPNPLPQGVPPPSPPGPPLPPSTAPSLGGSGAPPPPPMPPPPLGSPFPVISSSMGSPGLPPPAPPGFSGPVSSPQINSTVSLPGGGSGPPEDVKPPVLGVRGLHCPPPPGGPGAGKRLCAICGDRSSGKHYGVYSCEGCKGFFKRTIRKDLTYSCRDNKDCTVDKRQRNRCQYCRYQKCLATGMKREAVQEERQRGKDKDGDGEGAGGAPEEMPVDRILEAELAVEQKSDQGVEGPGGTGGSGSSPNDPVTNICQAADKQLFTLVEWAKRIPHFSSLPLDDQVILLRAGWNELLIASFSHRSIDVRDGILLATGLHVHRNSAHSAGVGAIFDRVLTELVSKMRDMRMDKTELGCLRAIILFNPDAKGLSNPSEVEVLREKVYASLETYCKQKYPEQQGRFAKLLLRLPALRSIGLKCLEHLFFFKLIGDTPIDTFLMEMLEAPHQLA
human Peroxisome Proliferator-activated Receptor alpha (PPARa), PPARA (gene 5465), sequence (Q07869 whole entry, looked up): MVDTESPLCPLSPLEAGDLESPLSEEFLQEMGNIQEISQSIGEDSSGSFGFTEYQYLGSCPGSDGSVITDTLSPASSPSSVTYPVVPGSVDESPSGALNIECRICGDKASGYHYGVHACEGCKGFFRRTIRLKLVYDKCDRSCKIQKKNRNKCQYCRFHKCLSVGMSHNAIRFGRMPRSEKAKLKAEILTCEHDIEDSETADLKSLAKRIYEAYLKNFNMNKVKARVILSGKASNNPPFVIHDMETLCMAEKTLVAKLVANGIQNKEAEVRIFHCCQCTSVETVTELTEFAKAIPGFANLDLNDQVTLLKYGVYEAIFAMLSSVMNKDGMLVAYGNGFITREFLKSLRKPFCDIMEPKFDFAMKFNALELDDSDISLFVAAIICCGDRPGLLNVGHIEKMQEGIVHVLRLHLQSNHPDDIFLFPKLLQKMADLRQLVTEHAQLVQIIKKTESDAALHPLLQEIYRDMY
human RAR-related Orphan Receptor gamma (RORg), RORC (gene 6097), sequence (P51449 whole entry, looked up, the tested form may be a part): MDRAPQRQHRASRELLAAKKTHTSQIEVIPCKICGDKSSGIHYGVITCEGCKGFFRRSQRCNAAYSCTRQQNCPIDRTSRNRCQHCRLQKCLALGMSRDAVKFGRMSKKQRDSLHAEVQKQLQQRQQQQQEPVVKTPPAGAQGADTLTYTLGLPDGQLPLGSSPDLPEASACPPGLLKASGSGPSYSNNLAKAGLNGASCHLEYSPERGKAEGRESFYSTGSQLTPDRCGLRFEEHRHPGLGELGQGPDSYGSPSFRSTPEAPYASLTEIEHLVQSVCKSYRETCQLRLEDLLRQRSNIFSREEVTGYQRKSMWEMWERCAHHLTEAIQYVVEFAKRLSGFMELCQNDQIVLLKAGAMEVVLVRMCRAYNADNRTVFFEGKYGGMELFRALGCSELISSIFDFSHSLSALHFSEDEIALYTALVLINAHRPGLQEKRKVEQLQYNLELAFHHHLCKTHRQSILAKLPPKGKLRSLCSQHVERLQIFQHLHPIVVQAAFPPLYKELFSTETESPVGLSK
E-selectin (Homo sapiens), sequence (P16581 whole entry, looked up): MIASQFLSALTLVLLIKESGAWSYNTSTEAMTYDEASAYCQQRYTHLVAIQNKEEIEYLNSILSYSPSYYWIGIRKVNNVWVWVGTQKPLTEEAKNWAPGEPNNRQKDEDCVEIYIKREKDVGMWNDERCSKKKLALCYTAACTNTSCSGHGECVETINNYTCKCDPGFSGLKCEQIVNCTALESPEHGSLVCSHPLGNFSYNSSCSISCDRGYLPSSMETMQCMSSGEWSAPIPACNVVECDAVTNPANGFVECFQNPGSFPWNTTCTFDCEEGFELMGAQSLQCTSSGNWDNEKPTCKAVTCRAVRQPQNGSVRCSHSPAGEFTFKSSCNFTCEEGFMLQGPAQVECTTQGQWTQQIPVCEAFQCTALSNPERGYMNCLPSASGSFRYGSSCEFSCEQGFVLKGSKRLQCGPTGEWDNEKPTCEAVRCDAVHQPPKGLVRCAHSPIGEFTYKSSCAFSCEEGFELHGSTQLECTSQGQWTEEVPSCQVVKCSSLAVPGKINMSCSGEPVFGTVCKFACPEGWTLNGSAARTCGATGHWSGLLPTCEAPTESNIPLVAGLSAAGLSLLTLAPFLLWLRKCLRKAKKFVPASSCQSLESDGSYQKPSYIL

Broadly, the AC50 is the midpoint of the concentration-response curve, whichever way the signal moves. `CCCCCCCCCCCO`: the half-maximal activity concentration (AC50) is 100 µM (active) in assay [1]; 166 µM (active) in assay [2]; 36.8 µM (active) in assay [3]; 34.2 µM (active) in assay [4]; 62.9 µM (active) in [5]; 159 µM (active) in [7]. The concentration at half-maximal activity (AC50) in assay [8] was 47.8 µM (active); in [10], 32 µM (active); in assay [14], 31 µM (active); in assay [15] it was 28.6 µM (active). Besides, the outcome in [6], in assay [9], in assay [11], in [12], in assay [13] and in assay [16] was inactive.
For the molecule `CCCCOC(=O)CC(CC(=O)OCCCC)(OC(C)=O)C(=O)OCCCC`, the result in assay [1], in assay [2], in assay [3], in [6], in [9] and in assay [10] was inactive. Further, the result in assay [11], in assay [12], in assay [13], in assay [14], in assay [15] and in assay [16] was inactive. Moreover, the AC50 in assay [4] is 31.5 µM (active); in assay [5], 16.2 µM (active) and 8.69 µM (active); in assay [6] it was 3.1 µM (active).
Consider `O=CCCCC=O`, for which the result in assay [1], in assay [2], in assay [3], in [5], in assay [6] and in assay [17] was inactive. Moreover, the outcome in [7], in assay [8], in [12], in assay [13], in assay [15] and in assay [16] was inactive. In addition, the AC50 was 25.1 µM (active) in assay [4], 33.7 µM (active) in assay [10], 33.2 µM (active) in [11] and 29.5 µM (active) in assay [14].
In the case of `Cc1cccc2ccccc12`, the molecule was classed as inactive in assay [1], in assay [2], in [3], in assay [18], in [4] and in [5]. Moreover, the molecule was classed as inactive in [6], in assay [17], in assay [7], in assay [8], in [9] and in assay [10]. Besides, the result in assay [11], in assay [12], in assay [13], in assay [14], in assay [15] and in [16] was inactive.
Take `CCCCCc1ccc(N)cc1`: the molecule was called inactive in [1], in assay [2], in assay [3], in assay [5], in assay [6] and in assay [19]. In addition, the molecule was called inactive in assay [8], in [9], in [10], in assay [11], in assay [12] and in assay [13]. The result in assay [15] and in assay [16] was inactive. For the same molecule, the AC50 is 6.3 µM (active) in [4]; 100 µM (active) and 34 µM (active) in assay [5]; 14.5 µM (active) in assay [14].
With `CC(C)(O)c1ccc(CNC(=O)c2cccnc2Oc2ccc3nonc3c2)cc1`, the AC50 in assay [1] is 1.08 µM (active); in assay [5], 27 µM (active); in assay [6], 10.5 µM (active). The call in [2], in assay [3], in assay [20], in [4], in [7] and in [19] was inactive. In addition, the molecule was classed as inactive in assay [8], in assay [10], in assay [11], in [12], in [13] and in assay [14]. For the same molecule, the outcome in assay [15] and in assay [16] was inactive.
